# In the library only some 3.7% were active in any assay of this set; here they are far more common.
# Anthrax LF inh2: Bacillus anthracis LF protease inhibitors, primary screen, biochemical, multiplex microsphere, MLPCN library; hit rate 0.12% among 360,000; inhibition, % at 10 µM; multiplex microsphere protease cleavage assay; further: plate controls were buffer without enzyme for full effect and enzyme alone for no effect
# Autofluor counter: counter-screen for toxin protease inhibitors: compound fluorescence; compound autofluorescence counterscreen, microsphere flow cytometry; hits give high values; hit rate 3.1% among 360,000; fluorescence intensity (no concentration beside the values); in the data active means fluorescence intensity above about 16000; inconclusive means no clear call, values can overlap the other calls
# BoNT A protease: BoNT/A light chain protease inhibitors, primary screen, biochemical, flow cytometry, MLPCN library. Botulinum neurotoxin type A light chain protease (Clostridium botulinum A str. ATCC 3502). multiplex microsphere protease substrate cleavage. inhibition, % at 10 µM. hit rate 0.17% among 360,000; further: plate controls were buffer without enzyme for full effect and enzyme alone for no effect
# BoNT F protease: BoNT/F light chain protease inhibitors, primary screen, biochemical, flow cytometry, MLPCN library; hit rate 0.22% among 360,000; Multiplex microsphere protease cleavage assay; Botulinum neurotoxin type F light chain protease (Clostridium botulinum); inhibition, % at 10 µM; in the data active means inhibition above about 35%, passing the limit was not always enough; inconclusive means no clear call, values can overlap the other calls; further: plate controls were buffer without enzyme for full effect and enzyme alone for no effect
# MazEF act: activators of E. coli MazEF toxin-antitoxin RNase, primary screen, biochemical, fluorescence, uHTS; activation, % at 20 µM; hit rate 0.32% among 350,000; Endoribonuclease toxin MazF (Escherichia coli (strain K12)), P0AE70; FAM/BHQ RNA-DNA oligo cleavage fluorescence, 5 h; in the data active means activation above about 50%
# Target sequence (P0AE70 whole entry, looked up): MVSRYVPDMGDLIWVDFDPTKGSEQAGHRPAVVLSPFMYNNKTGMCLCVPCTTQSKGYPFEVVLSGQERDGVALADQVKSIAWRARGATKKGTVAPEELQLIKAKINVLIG
# Starred values were filed as active, the others as inactive; ? = inconclusive; · = not tested or not shown; ! = not confirmed by another sample. Unless noted, no stated cut-off is given here; in the data, active means inhibition above about 30%; inconclusive means no clear call, values can overlap the other calls; inactive means below that.
SMILES,Anthrax LF inh2,Autofluor counter,BoNT A protease,BoNT F protease,MazEF act
CN1CCCC(C)(C(=O)Nc2ccc3scnc3c2)C1 (configuration not stated),-3.7,3824,0.1,-2.2,·
C=CCn1c(COc2ccc(F)cc2)nnc1SCC(=O)N1CC(=O)Nc2ccccc21,1.0,21515*,-4.4,-4.0,-6.6
CC(=O)N1CCCC(C)(C(=O)Nc2ccc3oc(C)nc3c2)C1 (configuration not stated),-5.2,3755,0.1,0.3,·
CCN(CC)C(=O)C1=C(C)N(CCCOC)C(=O)C(CC(=O)NCCN2CCOCC2)C1 (configuration not stated),0.3,3243,0.4,3.9,2.8
CCN1CCN(C(CCc2ccccc2)C(=O)NC2CCCCC2)CC1 (configuration not stated),-7.9,5429,1.1,1.3,·
Cc1nc2nc(-c3cccnc3)[nH]n2c(=O)c1Cc1ccccc1,0.0,20663*,1.7,2.6,1.5
Cc1occc1C(=O)N1CCN(C(c2ccccc2)c2ccccc2)CC1,-0.9,22960*,-1.2,-0.9,-11.4
Cc1nn(Cc2ccccc2)c(C)c1NC(=O)c1cc(-c2ccco2)on1,1.9,20385*,1.6,-0.4,3.2
Cc1ccnc(-n2c(C)nc3ccccc3c2=O)c1,-6.5,9907,-0.5,-0.4,4.7
CC(C)CC(=O)Nc1ccc(Oc2ccc3c(c2)C(=O)NC3=O)cc1,·,·,·,·,11.1
CCOC(=O)c1c(C)n(C)c2ccc(OCC(O)Cn3c(C)nc4ccccc43)cc12 (configuration not stated),-1.5,23462*,?,-2.3,-7.9
CC(C)Oc1ccc(NC(=O)CCC(=O)O)cc1,-1.2,16641*,-1.4,-0.5,1.7
Cc1ccccc1S(=O)(=O)N(C)C[C@H]1OCc2cn(nn2)CCCC(=O)N([C@H](C)CO)C[C@@H]1C,-3.0,4236,-0.1,2.2,·
CC1(C)CC(=O)C2=C(C1)NC(=O)C21C(C(=O)OC(C)(C)C)=C(N)Oc2ccc(Br)cc21 (configuration not stated),0.0,22960*,1.6,2.6,-4.3
COc1cccc(CNc2cccc3cccnc23)c1O,-7.8,16704*,-3.0,-9.5,-0.2
Cc1ccc(N2CC(NC(=O)C(=O)c3c(C)[nH]c4ccccc34)CC2=O)cc1C (configuration not stated),·,·,·,·,5.2
COc1ccc(N2C(=O)CC(N3CCC(O)(c4ccc(Cl)cc4)CC3)C2=O)cc1 (configuration not stated),-2.4,16898*,?,-5.9,8.8
CCOC(=O)CSCC(=O)Nc1cc(C)ccc1C,-2.5,26149*,-8.6,-9.6,-0.6
O=C(Cc1ccccc1)NCC(=O)N1CCCCCC1,1.9,22214*,1.9,2.7,11.8
CCOC(=O)C1=C(C)NC(C)=C(C(=O)OCC)C1,-3.5,18757*!,?,?,-3.1
OCCN1CCN(c2ncnc3c2ncn3[C@H]2CN(Cc3cccnc3)C[C@@H](CO)O2)CC1,1.9,4034,-0.1,1.0,·
O=S1(=O)CCN(Cc2cccnc2)CC1,-4.0,2929,-0.3,5.7,-10.1
CCOc1cccc(OCCCCN2CCOCC2)c1,0.9,2461,-0.1,-0.3,-2.8
O=[N+]([O-])c1ccc(CN2[C@H](COCc3ccccc3)[C@@H](N3CCCC3)CS2(=O)=O)cc1,-2.5,5729,-0.5,-5.1,·
N#Cc1cccc(NC(=O)CSc2ccc3c4c(cccc24)C(=O)c2ccccc2-3)c1,27.6,7954,43.6*,43.2*,-352.0
SMILES,Anthrax LF inh2,Autofluor counter,BoNT A protease,BoNT F protease,MazEF act
NS(=O)(=O)c1ccc(Nc2nc(-c3ccc(O)cc3)cs2)cc1,-0.7,21481*,-1.9,-1.9,10.3
Cc1sc(NC(=O)c2sc3nc4c(C)cccc4cc3c2N)c(C#N)c1C,-7.7,9272,5.2,6.6,-1.9
COc1ccc(OCCC(=O)OCc2c(C)noc2C)cc1,-1.0,3556,-0.2,-8.1,2.1
Cc1ncoc1C(=O)Nc1cccc(Cl)c1C,-0.8,23395*,-3.5,-1.6,-0.2
Cc1ccc(N2CCN(CC3CC=CCC3)CC2)cc1 (configuration not stated),-2.2,21210*,2.3,2.7,-10.2
Cc1ccc(SCCSc2nc(C)cc(=O)[nH]2)cc1,3.9,4311,-1.1,-34.3,0.7
COc1ccc(C)cc1NC(=O)NC1CC(=O)N(c2ccc3c(c2)OCCO3)C1 (configuration not stated),-2.9,3129,-0.2,-0.4,-3.4
CN1CCc2c(sc3c2C(=O)NC(c2ccccc2)N3)C1 (configuration not stated),-7.9,6507,11.0,-58.5,-70.3
CCCn1nc(NC(=O)c2cccs2)c2cc3ccccc3nc21,-0.4,23719*,-1.4,-2.5,5.6
CCCn1nc(NC(=O)c2ccncc2)c2cc3ccccc3nc21,-6.1,5760,0.2,-6.4,9.4
O=C(Nc1ccc2c(c1)OCO2)c1cccc(S(=O)(=O)N2CCCC2)c1,-6.8,21861*,2.3,-0.3,-0.4
COCCn1c(N2CCN(c3ccc(OC)cc3)CC2)nc2c1c(=O)n(C)c(=O)n2C,-14.2,17764*,6.0,6.4,-0.7
COc1ccc(C2=NN(c3ccc(C=O)cc3)C(c3ccccc3)C2)cc1 (configuration not stated),·,·,·,·,2.0
COc1cc(C(C)=O)ccc1O,-1.2,5809,-0.4,-2.3,-9.0
COc1ccccc1N1CCN(C(=O)Nc2cccc(Cl)c2)CC1,-3.9,17904*,?,-12.9,4.0
CCN(CC)C(=O)C1CC(c2ccc(OC)cc2)=NO1 (configuration not stated),0.5,20968*,-1.0,-0.9,-4.5
Cc1cc(C)cc(C(=O)NCC(=O)OCC(=O)N2CCCC2)c1,-12.8,3621,0.5,0.2,5.1
CCCC(C)(C)C(=O)N1CCC1(C)C(=O)NS(=O)(=O)c1cccc(Cl)c1 (configuration not stated),-2.2,2697,0.1,-1.1,·
CCOC(=O)C1CCN(C(=O)c2ccc3c(c2)OCCO3)CC1,2.8,4181,-0.3,-4.0,0.0
